This is one part of the list. Unmarked numbers belong to inactive results. Cut-off read from the data, not from the text of the source: active = inhibition above about 32%; inactive = the rest.
What follows are molecules tested on Botulinum neurotoxin type A light chain protease (Clostridium botulinum A str. ATCC 3502) (assay: BoNT/A light chain protease inhibitors, confirmation, biochemical, flow cytometry, cherry pick 1 (AID 602139)). Details: multiplex microsphere protease assay, at 10 µM, hits give high values.

Compound	inhibition
CC(=O)Nc1ccc(Oc2ccc3c(c2)C(=O)NC3=O)cc1	0.3%
COc1ccccc1CNC(=O)C1Cc2ccccc2C(=O)O1 (configuration not stated)	-0.4%
O=C(O)c1cc(S(=O)(=O)NC2CCCc3ccccc32)ccc1O (configuration not stated)	0.7%
COc1cc(C(=O)NCc2ccc3c(c2)cc(C)n3C)cc(OC)c1OC	-0.1%
CCOCCn1c(-c2ccccc2)nc2ccccc21	-0.1%
COc1ccc(N(CC(=O)NCCSCc2cccc(Cl)c2)S(C)(=O)=O)cc1	1%
CC(=O)c1cccc(NC(=O)N2CCCC2C(=O)NCCc2ccccc2)c1 (configuration not stated)	1.9%
CCOc1nnc(C)c2c(C)n(-c3cccc(Cl)c3)nc12	-6.5%
COCc1cc(=O)[nH]c(SC)n1	0.2%
COc1ccc(C(=O)Nc2nc(-c3ccc(OC)cc3)c(-c3ccc([N+](=O)[O-])cc3)s2)cc1	15.9%
OC(c1ccc(Cl)cc1)C(CN1CCOCC1)c1ccccc1 (configuration not stated)	2.5%
COc1ccccc1C1CCN(C(=S)Nc2ccc(Br)cc2)CC1	0.8%
Cc1ccc(C(=O)COc2cccc(NC(=O)c3ccco3)c2)cc1	-0.4%
CN(C(=O)c1ccccn1)c1nnc(-c2ccccn2)s1	-1.1%
CCCN1C2CCCC1CC(NC(=O)c1cccc(OC)c1)C2 (configuration not stated)	0.4%
O=C(Nc1nnc(CCc2ccccc2)s1)C1CCCO1 (configuration not stated)	-0.5%
COc1ccc(Br)cc1CNCCc1cccc(Cl)c1	1.5%
CCCSc1nc2sc3c(c2c(=O)n1-c1ccc(OC)cc1)CCN(C)C3	1.8%
Cc1cccc2cc3c(N)c(C(=O)N4CCCc5ccccc54)sc3nc12	16.3%
O=C(CN1CCCCCC1)Nc1c(Cl)cc(Cl)cc1Cl	0%
COc1ccc(NS(=O)(=O)c2cc(C(=O)Nc3ccccc3C(=O)O)ccc2C)cc1	0.6%
Cc1ccccc1NC(=O)c1cc(S(=O)(=O)Nc2cccc(C(=O)O)c2)ccc1Cl	-1.4%

— PubChem BioAssay AID602139 (NMMLSC, 2011)
